From PubChem BioAssay
MCF10A rereplic: A quantitative high throughput screen for small molecules that induce DNA re-replication in MCF 10a normal breast cells; MCF 10A DNA re-replication, Hoechst nuclear intensity, 48 h; 350,000 compounds, 2.9% hits; Potency, µM (top dose mostly 46.1 µM), without a hit: at the top dose activity, positive = re-replication, hits mostly activators; note: potency is the fitted concentration of half-maximal effect; % of control where 0% means no effect; nearly all actives have a fitted effect of over 50% in size
SW480 rerep: A quantitative high throughput screen for small molecules that induce DNA re-replication in SW480 colon adenocarcinoma cells | SW480 DNA re-replication, Hoechst DNA content imaging, 48 h | Potency, µM (doses to about 46.1 µM), for the others: top-dose re-replication activation, most hits filed as activators | 340,000 compounds, 1.8% hits | AID 624297, 2012; note: potency is the fitted concentration of half-maximal effect; % of control where 0% means no effect; nearly all actives have a fitted effect of over 55% in size
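Per well, 250 cells were exposed to pinned compound for 48 hr. Nuclear DNA was visualised with Hoechst (40 min, 37 C) and total object intensity recorded by fluorescence scanning.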
KB-3-1 tox: qHTS assay for MDR1-selective chemotherapeutics: Primary screen using the parental adenocarcinoma cell KB-3-1; KB-3-1 viability, CellTiter-Glo ATP luminescence, 72 h; Potency, µM (doses to about 46.1 µM), most hits filed as cytotoxic; 400,000 compounds, 1.4% hits; AID 1347075, 2019; note: potency is the fitted concentration of half-maximal effect; % is set by controls: 0 for no effect and ±100 for the full control effect; nearly all actives have a fitted effect of over 60% in size
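Luminescent ATP read-out (CellTiter-Glo) measures survival of drug-naive KB-3-1 cells after 72 h compound exposure at 37 °C. Titration series was screened from lowest to highest concentration, with DMSO vehicle plates as background controls.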
IL-1B inflam inh: qHTS for Inhibitors of Inflammasome Signaling: IL-1-beta AlphaLISA Primary Screen; activity change, % at 57.5 µM; THP-1 LPS/ATP IL-1B secretion, AlphaLISA, 16 h; stronger effect = lower value; 360,000 compounds, 4.7% hits; in the data active = activity change below about -50%; inconclusive = mostly about -30% to -49%; note: % is set by controls: 0 for no effect and ±100 for the full control effect
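Secreted IL-1B measured by AlphaLISA bead assay after 16 h compound exposure of THP-1 cells; compounds (final up to 57.5 uM) added 1 h before LPS (250 ng/mL) and ATP (1.25 mM) stimulation; lower signal means less secretion.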
KB-V1 cytotox: qHTS assay for MDR1-selective chemotherapeutics: Primary screen using the drug-selected MDR subline cells KB-V1 | KB-V1 MDR cells viability, CellTiter-Glo, 72 h | Potency, µM (series often up to 46.1 µM), most hits filed as cytotoxic | 400,000 compounds, 3.4% hits; note: potency is the fitted concentration of half-maximal effect; % is set by controls: 0 for no effect and ±100 for the full control effect; nearly all actives have a fitted effect of over 60% in size
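Luminescent ATP read-out (CellTiter-Glo, 10 min) measures survival of drug-selected KB-V1 MDR cells after 72 h, 37 degrees C compound exposure. Medium: phenol-red-free DMEM, 10% FBS. Values from fitted concentration-response curves.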
* marks the source's active call; other numbers are inactive results; i = inactive; ? = inconclusive; · = no result shown; ! = repeats disagree; [ ] = another dose, or the depositor's remark. Hits are enriched below; roughly 9.9% of the tested compounds scored in any of these assays. Unless noted, calls come from the whole dose curve; as a rule, active = well fitted curve in the direction sought with a large enough effect; inconclusive = small, poorly fitted or top-dose-only effect, or another doubt; inactive = no such curve, though single readings can be large; an effect the other way counts as inactive or inconclusive.

SMILES	MCF10A rereplic	SW480 rerep	KB-3-1 tox	IL-1B inflam inh	KB-V1 cytotox
O=C1c2ccccc2C(=O)c2c1ccc1c(=O)n(C3CCCCC3)[nH]c21	?	?	?	-11	10µM*
Cc1ccc2[nH]c(-c3ccccc3)cc(=O)c2c1	?	?	0.29µM*	70	?
Oc1ccc(/C=N/N2CCN(C3c4ccccc4-c4ccccc43)CC2)c(O)c1	6.5µM*	?	i	-5	i
Cc1cccc(N2CCN(C(=O)C3CCC(CNS(=O)(=O)c4cccs4)CC3)CC2)c1C (centres undefined)	?	?	21µM*	-18	?
COc1ccc(OCC(=O)NNC(=O)C(=O)N2CCCC2)cc1	-6%	-1%	i	6	i
CC(C)c1ccc(Nc2cc(C(=O)NCc3cccs3)c3ccccc3n2)cc1	·	·	i	·	i
Cc1ccc2nc(NCC(=O)O)nc(-c3ccccc3)c2c1	22%	-1%[9.22 µM]	i	-3	i
COc1ccc(-c2noc(N3CCC(C(=O)N(C)c4cc(Cl)ccc4OC)CC3)n2)cc1	·	·	i	·	i
COc1cc2c(cc1OC)C(C)N(C(=O)Nc1ccc(F)cc1)CC2 (centres undefined)	?	?	13µM*	-1	12µM*
COc1cc(C(=O)NCc2nnc(SCC(=O)N3CCCC3)o2)cc(OC)c1OC	3%	-11%	i	13	i
O=C(NCCO)c1ccc(-c2cnc3cccnn23)cc1	·	·	i	-5	?
O=C(Nc1ccc(F)cc1)c1ccc(CN2CCc3ccccc3C2)cc1	1%	-5%	?	16	5.8µM*
CC1(C)O[C@@H]2C[C@H]3[C@@H]4C[C@H](F)C5=CC(=O)C=C[C@]5(C)[C@@]4(F)[C@@H](O)C[C@]3(C)[C@]2(C(=O)CO)O1	11%	-4%	i	-54*	i
COc1cc(CN(C(=S)NCC(=O)NC2CCCC2)C2CCCC2)cc(OC)c1OC	-6%	?	i	-9	13µM*
OC(CNCc1ccc(-c2ccccc2)cc1)c1ccccc1 (centres undefined)	18µM*	18µM*	?	-73*	?
CCCCCCCCCCCCCCCCn1cc[n+](C)c1	21µM*	?	4.1µM*	-96*	i
CCOC(=O)c1ccc(OCC2c3cc(OC)c(OC)cc3CCN2C(=O)Cc2ccc(F)cc2)cc1 (centres undefined)	·	·	i	·	i
COc1ccc(C2=Nn3c(nnc3-c3ccccc3F)SC2)cc1OC1CCCC1	?	?	8.2µM*	·	?
CCOc1ccc(C2=CS/C(=C(\C#N)c3nnc4n3CCCCC4)N2CC)cc1	1%	1%	i	-4	21µM*
Cc1nc2scc(C)n2c(=O)c1S(=O)(=O)NCCc1ccccc1	6%	6%	i	48	i
CN(Cc1ccccc1)c1nc2c(c(=O)[nH]c(=O)n2C)n1Cc1ccccc1	?	-12%	i	17	9.2µM*
Cc1cccc(CS(=O)(=O)c2ncc(Cl)c(C(=O)Nc3c(C)cccc3C)n2)c1	?	?	?	-66*	?
COc1ccccc1NC(=O)CSc1nnc(-c2ccoc2C)o1	-6%	-13%	12µM*	23	?
Clc1cncc(Cl)c1NNc1c2ccccc2nc2ccccc12	8%	8%	i	19	i
CN1CCc2c(sc3c2C(=O)NC(c2ccc(-c4ccc(Cl)cc4)o2)N3)C1 (centres undefined)	23µM*	?	i	·	i
Cc1cc[n+](C(C)C(=O)c2ccc(-c3ccccc3)cc2)cc1 (centres undefined)	2%[9.22 µM]	17%	?	-58*	i
COc1ccc(CCNC(=O)CCc2cc(OC)c(OC)c(OC)c2)cc1OC	-4%	-5%	i	14	i
O=C(COc1ccc([N+](=O)[O-])cc1)NNC(=O)c1cccs1	-9%	-23%	i	4	i
CCOC(=O)CC(=O)CSc1nc2ccccc2c(=O)n1-c1ccc(C(=O)N2CCOCC2)cc1	-8%	-2%	?	11	?
Oc1cccc2ccc(/C=C/c3cccs3)nc12	?	11µM*	?	-11	i
